Results published in PubChem BioAssay (Tox21).
Inconclusive results are not listed. The source made the active and inactive calls. Unless noted, calls follow the shape of the dose curve; as a rule, active = well fitted curve in the direction sought with a large enough effect in the repeat runs; inconclusive = weak or mixed curves; inactive = no such curve, though single readings can be large; an effect the other way counts as inactive or inconclusive.

What was measured:
[1] = qHTS assay to identify small molecule antagonists of the constitutive androstane receptor (CAR) signaling pathway - cell viability counter screen (AID 1224837); details: HepG2-CYP2B6-hCAR viability, CellTiter-Fluor, 23 h, co-treated with 50 nM CITCO; series mostly up to 92.4 µM; also: nearly all actives have a fitted effect of over 45% in size
Outline: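 Fluorescence from CellTiter-Fluor served as the viability signal. Human hepatoma HepG2 cells stably bearing hCAR and CYP2B6-2.2kb received compound plus CITCO (50 nM final) for 23 hr.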

[2] = qHTS assay to identify small molecule antagonists of the estrogen related receptor signaling pathway with the pleiotropic PPARgamma coactivator (PGC) from Tox21 10K library - cell viability counter screen (AID 1224840; active = well fitted cell-killing curve with a large enough effect in the repeat runs, not every such curve was filed as active; also: nearly all actives have a fitted effect of over 40% in size); details: PGC/ERR reporter cells viability, CellTiter-Fluor, 17.5 h; series mostly up to 92.4 µM
Outline: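 Compounds in DMSO, alongside positive and negative controls, were pinned onto PGC/ERR cells (2,000 per well). Exposure lasted 17.5 hours at 37 C, followed by a 30-minute CellTiter-Fluor incubation and fluorescence reading.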

[3] = target: Thyrotropin receptor (Homo sapiens) (UniProt P16473); test: qHTS assay to identify small molecule agonists of the thyroid stimulating hormone receptor (TSHR) signaling pathway (AID 1224843; calls by dose curve; also: nearly all actives have a fitted effect of over 45% in size; also: potency is read from the fitted curve at half-maximal effect); details: TSHR-HEK293 cells, cAMP HTRF, agonist mode, 30 min; series mostly up to 92.4 µM
Outline: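 HEK293 cells stably bearing the thyrotropin receptor were plated at 800 cells/well and challenged with compound (30 min, RT). Accumulated cAMP was quantified via cAMP-d2 competing for cryptate-tagged antibody.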

[4] = qHTS assay to identify small molecule agonists of the hypoxia (HIF-1) signaling pathway - cell viability counter screen (AID 1224844; calls by dose curve; also: nearly all actives have a fitted effect of over 50% in size); details: HRE-bla ME-180 viability, CellTiter-Glo luminescence, 17 h; series mostly up to 76.8 µM
Outline: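 Luminescent ATP content (CellTiter-Glo, 30 min, room temperature) served as the viability measure in HRE-bla ME-180 cells exposed to compounds for 17 hrs in low-serum medium (0.5% dialyzed FBS).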

[5] = qHTS assay to identify small molecule agonists of the hypoxia (HIF-1) signaling pathway (AID 1224846; active = well fitted activation curve with a large enough effect in the signal ratio in the repeat runs, not every such curve was filed as active; the % refers to the signal ratio); details: HRE-bla ME-180 cells, beta-lactamase ratio, 17 h; series mostly up to 76.8 µM
Outline: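 Measured by blue/green FRET after loading CCF4-AM: beta-lactamase expressed from a hypoxia response element in ME-180 cells. Test agents were delivered in DMSO and left 17 hrs; cells had been plated 5 hrs earlier in low-serum (0.5% dialyzed FBS) medium.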

[6] = qHTS assay to identify small molecule agonists of H2AX - cell viability counter screen (AID 1224847; calls by dose curve; also: nearly all actives have a fitted effect of over 30% in size; also: potency is read from the fitted curve at half-maximal effect; as to activity change, negative = cytotoxicity: top concentration of the series differs between compounds); details: CHO-K1 viability, CellTiter-Glo luminescence, 3 h; series mostly up to 154 µM
Outline: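 Cytotoxicity counter screen in wild-type CHO-K1 cells: a 3 hr compound treatment at 37C across 15 concentrations, followed by CellTiter-Glo luminescence to gauge viable cells.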

[7] = qHTS RealTime-Glo MT Cell Viability Assay in HepG2 cells - 24 hour (AID 1224867); details: RealTime-Glo luminescence; series mostly up to 76.8 µM; also: nearly all actives have a fitted effect of over 50% in size
Outline: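 Viability was tracked continuously by NanoLuc luminescence from prosubstrate reduced by living HepG2 cells, at successive time points over 40 h of compound exposure. Cells with reagent were preincubated 5 h at 37 °C before compound addition.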

[8] = qHTS RealTime-Glo MT Cell Viability Assay in HEK293 cells - 32 hour (AID 1224868); details: RealTime-Glo luminescence; series mostly up to 76.8 µM; also: nearly all actives have a fitted effect of over 50% in size; also: potency is read from the fitted curve at half-maximal effect; as to activity change, negative = cytotoxic: top concentration of the series differs between compounds
Outline: (§1)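 Viability tracked continuously by luminescence as live cells reduce a prosubstrate for NanoLuc; HEK293 cells preincubated 5 h, compound-treated at 37 C, and read at 0, 8, 16, 24, 32 and 40 h.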

[9] = A CellTox Green Cytotoxicity Assay to monitor cytotoxicity in HEK293 cells - 0 hour (AID 1224869); details: CellTox Green fluorescence; series mostly up to 76.8 µM; also: nearly all actives have a fitted effect of over 50% in size
Outline: (§2)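 Each value comes from one timepoint of a single continuous run in which HEK293 cells with CellTox Green were exposed to compound for up to 40 h at 37 C, dye fluorescence rising with cell death.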

[10] = qHTS RealTime-Glo MT Cell Viability Assay in HepG2 cells - 40 hour (AID 1224870); details: RealTime-Glo luminescence; series mostly up to 76.8 µM; also: nearly all actives have a fitted effect of over 50% in size
Outline: (§3)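 Real-time viability: cells seeded at 600 per well together with NanoLuc and cell-permeant prosubstrate, compounds added after 5 h incubation. Luminescence tracked at 0, 8, 16, 24, 32 and 40 h of exposure.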

[11] = A CellTox Green Cytotoxicity Assay to monitor cytotoxicity in HEK293 cells - 40 hour (AID 1224871); details: CellTox Green fluorescence; series mostly up to 76.8 µM; also: nearly all actives have a fitted effect of over 45% in size
Outline: as §2

[12] = qHTS RealTime-Glo MT Cell Viability Assay in HepG2 cells - 8 hour (AID 1224873); details: RealTime-Glo luminescence; series mostly up to 76.8 µM; also: nearly all actives have a fitted effect of over 55% in size
Outline: as §3

[13] = qHTS assay to identify small molecule antagonists of the estrogen related receptor signaling pathway with the pleiotropic PPARgamma coactivator (PGC) from Tox21 10K library (AID 1224841; call rule not given here; also: potency is read from the fitted curve at half-maximal effect); details: PGC/ERR reporter cell line, ONE-Glo luciferase, 18 h; series mostly up to 92.4 µM
Outline: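 Compound exposure ran 18 hours at 37 C in PGC/ERR cells (2,000/well) that had first rested 6 hours in a 37 C/5% CO2 incubator. Luciferase activity was then detected with One-Glo after a 30-minute room-temperature step.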

[14] = qHTS assay to identify small molecule agonists of the estrogen related receptor signaling pathway with the pleiotropic PPARgamma coactivator (PGC) from Tox21 10K library (AID 1224842); details: PGC/ERR reporter cell line, luciferase ONE-Glo, 18 h; series mostly up to 92.4 µM; also: nearly all actives have a fitted effect of over 15% in size
Outline: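 Luminescence from One-Glo (30 min, room temperature) measured after PGC/ERR cells had 18 h at 37 C with pinned compound (23 nL in DMSO). Cells had been seeded at 2,000 per well and pre-incubated 6 h.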

[15] = qHTS assay to identify small molecule antagonists of the estrogen related receptor (ERR) signaling pathway from Tox21 library (AID 1224848); details: ERR reporter cell line, luciferase antagonist mode, 18 h; series mostly up to 92.4 µM; also: nearly all actives have a fitted effect of over 50% in size; also: potency is read from the fitted curve at half-maximal effect
Outline: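 Reading was by luminescence 30 min after ONE-Glo addition. Before that, ERR cells at 2,000 per well had rested 6 h at 37 C/5% CO2 and then received pin-tooled compounds in DMSO for 18 h at 37 C.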

[16] = qHTS assay to identify small molecule agonists of the estrogen related receptor (ERR) signaling pathway from Tox21 library (AID 1224849; calls by dose curve; also: nearly all actives have a fitted effect of over 15% in size); details: ERR reporter cell line, ONE-Glo luciferase, 18 h; at 92.4 µM (top of the series) unless noted
Outline: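 We plated ERR reporter cells, waited 6 h, added compounds in DMSO by pin tool and incubated them 18 h at 37 C. ONE-Glo was then added and luminescence read after 30 min.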

[17] = target: Nuclear receptor subfamily 1 group I member 3 (Homo sapiens) (UniProt Q14994); test: qHTS assay to identify small molecule antagonists of the constitutive androstane receptor (CAR) signaling pathway (AID 1224838); details: HepG2-CYP2B6-hCAR luciferase, CITCO-stimulated, 24 h; series mostly up to 92.4 µM;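 also: HepG2 cells stably expressing hCAR with CYP2B6 luciferase reporter stimulated by CITCO; nearly all actives have a fitted effect of over 40% in size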; also: potency is read from the fitted curve at half-maximal effect
Outline: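 Quantitative HTS in double-stable HepG2-CYP2B6-hCAR cells. After 4 h plating, cells get compound (15 concentrations) and CITCO at 50 nM final, incubate 24 h at 37 C, then ONE-Glo luminescence is read.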

[18] = target: Nuclear receptor subfamily 1 group I member 3 (Homo sapiens) (UniProt Q14994); test: qHTS assay to identify small molecule agonists of the constitutive androstane receptor (CAR) signaling pathway (AID 1224839); details: HepG2 hCAR CYP2B6-luciferase, agonist mode, 24 h; series mostly up to 92.4 µM; also: nearly all actives have a fitted effect of over 15% in size; also: potency is read from the fitted curve at half-maximal effect;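 as to activation: HepG2 cells stably carrying human CAR and a CYP2B6 luciferase reporter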
Outline: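 Cells were plated and incubated 4 hrs, then dosed with compounds at 15 concentrations. PK11195 was added to 0.75 uM final. After 24 hrs at 37 C, luciferase luminescence was measured.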

[19] = qHTS assay to identify small molecule agonists of H2AX (AID 1224845; active = well fitted activation curve with a large enough effect in the signal ratio in the repeat runs, not every such curve was filed as active; the % refers to the signal ratio); details: CHO-K1 phospho-H2AX Ser139 HTRF, 3 h; series mostly up to 154 µM
Outline: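 Phospho-H2AX Ser139 measured by HTRF (ex 320 nm; em 665 and 620 nm) after 24 hr antibody incubation. Compounds, 15 concentrations, 0.76% DMSO, were applied to CHO-K1 cells for 3hr at 37C before lysis.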

[20] = qHTS RealTime-Glo MT Cell Viability Assay in HEK293 cells - 16 hour (AID 1224872); details: RealTime-Glo luminescence; series mostly up to 76.8 µM
Outline: as §1
% is scaled to controls: 0 for no effect and ±100 for the full control effect.

Chain of Nuclear receptor subfamily 1 group I member 3 (Homo sapiens) (Q14994 whole entry, looked up): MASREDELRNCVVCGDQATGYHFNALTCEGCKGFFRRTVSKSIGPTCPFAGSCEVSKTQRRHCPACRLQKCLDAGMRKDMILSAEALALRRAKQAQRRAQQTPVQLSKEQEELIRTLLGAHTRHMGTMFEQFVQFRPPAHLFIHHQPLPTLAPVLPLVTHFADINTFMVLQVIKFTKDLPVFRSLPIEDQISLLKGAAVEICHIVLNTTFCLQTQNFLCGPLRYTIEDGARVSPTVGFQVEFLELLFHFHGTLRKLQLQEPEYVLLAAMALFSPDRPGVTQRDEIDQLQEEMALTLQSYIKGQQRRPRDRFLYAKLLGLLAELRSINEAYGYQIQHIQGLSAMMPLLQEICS
Chain of Thyrotropin receptor (Homo sapiens) (P16473 whole entry, looked up): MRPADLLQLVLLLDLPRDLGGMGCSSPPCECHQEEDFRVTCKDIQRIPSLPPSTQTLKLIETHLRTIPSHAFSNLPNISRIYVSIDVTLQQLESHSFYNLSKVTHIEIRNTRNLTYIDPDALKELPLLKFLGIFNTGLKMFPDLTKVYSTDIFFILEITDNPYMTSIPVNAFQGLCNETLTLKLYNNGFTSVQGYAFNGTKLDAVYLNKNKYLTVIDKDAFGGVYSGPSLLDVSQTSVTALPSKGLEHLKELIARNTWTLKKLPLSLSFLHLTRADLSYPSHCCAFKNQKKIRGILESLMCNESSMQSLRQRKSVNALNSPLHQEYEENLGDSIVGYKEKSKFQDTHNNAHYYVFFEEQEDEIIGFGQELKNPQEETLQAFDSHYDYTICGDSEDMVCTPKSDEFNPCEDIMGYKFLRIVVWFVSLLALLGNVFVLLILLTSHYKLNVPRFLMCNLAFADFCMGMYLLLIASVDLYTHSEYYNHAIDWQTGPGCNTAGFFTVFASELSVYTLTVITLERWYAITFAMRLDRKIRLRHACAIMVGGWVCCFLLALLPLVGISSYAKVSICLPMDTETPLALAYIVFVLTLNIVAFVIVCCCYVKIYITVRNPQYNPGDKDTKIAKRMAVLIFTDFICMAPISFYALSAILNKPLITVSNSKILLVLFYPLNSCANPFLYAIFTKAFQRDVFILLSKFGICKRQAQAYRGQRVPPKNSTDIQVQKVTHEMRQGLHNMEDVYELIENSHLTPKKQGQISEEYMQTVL

CCCCNc1ccc(NCCCC)c2c1C(=O)c1ccccc1C2=O
inactive: activity change, negative = cytotoxicity [1] 5.61% [at 19 µM] | viability change, negative = cytotoxic [2] -1.23% [at 19 µM] | activation [3] -9.62% [at 19 µM] | activity change, negative = cytotoxicity [4] -26.2% [at 15.8 µM] | activation [5] 0.413% [at 15.8 µM] | activity change, negative = cytotoxicity [6] -12.2% [at 31.6 µM] | activity change, negative = cytotoxicity [7] -2.93% [at 15.8 µM] | activity change, negative = cytotoxic [8] 1.33% [at 15.8 µM] | cytotoxicity [9] 1.41% [at 15.8 µM] | activity change, negative = cytotoxic [10] -5.13% [at 15.8 µM] | cytotoxicity increase [11] -1.5% [at 15.8 µM] | viability change, negative = cytotoxic [12] 0.0909% [at 15.8 µM]

C1=CCCC1
inactive: Potency [1] | Potency [2] | Potency [3] | Potency [4] | Potency [5] | Potency [7] | Potency [10] | Potency [12]

Nc1ccc2c(S(=O)(=O)O)cccc2c1S(=O)(=O)O
inactive: Potency [1] | Potency [2] | Potency [13] | Potency [14] | Potency [3] | Potency [4] | Potency [5] | Potency [15] | activity change, positive = activation [16] -1.51% [at 42.5 µM] | Potency [7] | Potency [8] | Potency [9] | Potency [10] | Potency [11] | Potency [12]

O=C1OC(=O)c2cc(-c3ccc4c(c3)C(=O)OC4=O)ccc21
inactive: Potency [17] | Potency [18] | Potency [2] | Potency [4] | Potency [5] | Potency [7] | Potency [8] | Potency [9] | Potency [10] | Potency [11] | Potency [12]

C/C=C/C(=O)C1=C(C)C=CCC1(C)C
inactive: Potency [17] | Potency [2] | Potency [13] | Potency [14] | Potency [3] | Potency [4] | Potency [19] | Potency [5] | Potency [6] | Potency [15] | activity change, positive = activation [16] -1.28% | Potency [7] | Potency [8] | Potency [9] | Potency [10] | Potency [11] | Potency [12]

CC(=O)CC(N)=O
inactive: Potency [1] | Potency [2] | Potency [5] | Potency [8] | Potency [9] | Potency [10] | Potency [11] | Potency [20] | Potency [12]

CC/C=C\C/C=C\C/C=C\CCCCCCCC(=O)OC
inactive: Potency [1] | Potency [4] | Potency [5] | Potency [7] | Potency [8] | Potency [9] | Potency [10] | Potency [20] | Potency [12]

S=C1NC=NC2N=CNC12 (stereo unspecified)
active: Potency [17] 6.11 µM | Potency [13] 0.486 µM | Potency [6] 3.19 µM | Potency [15] 19.3 µM | Potency [8] 21.9 µM
inactive: Potency [2] | Potency [14] | Potency [3] | Potency [4] | Potency [5] | activity change, positive = activation [16] -55.5% | Potency [7] | Potency [9] | Potency [10] | Potency [11] | Potency [12]

CCNc1nc(NC(C)(C)C)nc(OC)n1
inactive: Potency [17] | Potency [2] | Potency [3] | Potency [4] | Potency [19] | Potency [5] | Potency [6] | Potency [7] | Potency [9] | Potency [10] | Potency [11] | Potency [20] | Potency [12]
active: Potency [18] 30.6 µM

COc1cc(OC)nc(NC(=O)NS(=O)(=O)Nc2ccccc2C(=O)N(C)C)n1
inactive: Potency [17] | Potency [18] | Potency [2] | Potency [13] | Potency [14] | Potency [3] | Potency [4] | Potency [19] | Potency [5] | Potency [6] | Potency [15] | activity change, positive = activation [16] -7.75% | Potency [7] | Potency [8] | Potency [9] | Potency [10] | Potency [11] | Potency [20] | Potency [12]

O[Si](c1ccccc1)(c1ccccc1)c1ccccc1
inactive: Potency [17] | Potency [4] | Potency [19] | Potency [5] | activity change, positive = activation [16] -39.7% | Potency [9] | Potency [10] | Potency [11] | Potency [12]
active: Potency [18] 30.6 µM | Potency [13] 68.6 µM | Potency [3] 48.6 µM | Potency [6] 101 µM | Potency [8] 38.9 µM

CC(C)C(=O)C(C)C
inactive: Potency [17] | Potency [18] | Potency [2] | Potency [13] | Potency [3] | Potency [4] | Potency [19] | Potency [5] | Potency [15] | activity change, positive = activation [16] 1.37% | Potency [7] | Potency [8] | Potency [9] | Potency [10] | Potency [11] | Potency [20] | Potency [12]
